Measured values taken from PubChem BioAssay (NCI).
Where “and” joins values, the source holds several entries; their conditions need not be identical. Identical values can stand only once. Compounds without any hit were thinned out: in the full panel of roughly 79,000, 15% have a hit. Rule as the data show it: active = growth inhibition above about 70%; inactive = the rest.

How the values were obtained:
[1] = NCI Yeast Anticancer Drug Screen. Data for the rad50 strain (AID 155);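 also: 0% = growth of vehicle-only cultures of the same strain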; settings: S. cerevisiae rad50 strain growth inhibition, active compounds read high; at 50.0 µM unless noted
Outline: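 Yeast carrying a defined DNA repair defect were exposed to test compounds, and growth was compared with vehicle-treated controls to give percent inhibition.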

[2] = NCI Yeast Anticancer Drug Screen. Data for the mec2-1 strain (AID 157); settings: S. cerevisiae mec2-1 strain, active compounds read high; at 50.0 µM unless noted
Outline: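 Vehicle-treated cultures served as reference for growth inhibition of compound-exposed mec2-1 yeast.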

[3] = NCI Yeast Anticancer Drug Screen. Data for the sgs1 mgt1 strain (AID 161);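 also: 0% = growth of cultures given vehicle only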; settings: S. cerevisiae sgs1 mgt1 strain, active compounds read high; at 50.0 µM unless noted
Outline: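 Mutant yeast exposed to compound; growth scored against vehicle-only wells.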

[4] = NCI Yeast Anticancer Drug Screen. Data for the cln2 rad14 strain (AID 165);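 also: 0% = growth equal to vehicle treated cultures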; settings: S. cerevisiae cln2 rad14 strain, active compounds read high; at 50.0 µM unless noted
Outline: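 Each compound was tested on cln2 rad14 yeast. Inhibition of growth was calculated against vehicle-exposed controls.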

[5] = NCI Yeast Anticancer Drug Screen. Data for the bub3 strain (AID 167); settings: S. cerevisiae bub3 mutant strain, active compounds read high; at 50.0 µM unless noted
Outline: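 Compounds were applied to a genetically altered yeast strain carrying a cell-cycle control defect. Growth inhibition was scored against vehicle-treated controls.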

[6] = NCI Yeast Anticancer Drug Screen. Data for the mlh1 rad18 strain (AID 175); settings: S. cerevisiae mlh1 rad18 strain growth inhibition, active compounds read high; at 50.0 µM unless noted
Outline: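 Vehicle-treated cultures served as the reference for growth inhibition in a yeast strain carrying DNA damage repair alterations exposed to each compound.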

Measured: growth inhibition

Nc1nc(Cl)c(N)c(NCC2(CO)CC(Cc3ccccc3)C2)n1 (stereo not given)
inactive: [1] 26.4% | [2] -35.4% | [3] 18.9% | [4] 7.6% | [5] 31% | [6] 15.1%

C1CN(C23OC4(N5CCOCC5)C5C6CC(C7C6C4C72)C53)CCO1 (stereo not given)
inactive: [1] -18.9% | [2] -3% | [3] -3.9% | [4] -43.1% | [5] -0.05% | [6] -11.2%

O=[N+]([O-])c1ccc(C[n+]2ccccc2)cc1
inactive: [1] -1.25% and 31.9% | [2] 13.2% and -3.9% | [3] -4.2% and -1.45% | [4] -15.8% and 16.4% | [5] -6.95% and -2.65% | [6] -18.2% and 13.7%

CC(=O)OCC(OC(C)=O)C(OC(C)=O)C(OC(C)=O)C(OC(C)=O)C(=O)NC1CCc2ccccc2C1 (stereo not given)
inactive: [1] 24.8% | [2] 2.6% | [3] 13.6% | [4] 30.4% | [5] 0.25% | [6] 21.9%

Cc1ccc(S(=O)(=O)C2OC(CO)C(O)C(O)C2O)cc1 (stereo not given)
inactive: [1] -11.5% | [2] -16.6% | [3] -5.55% | [4] -21.1% | [5] 14.9% | [6] -6.25%

OCc1ccccc1Sc1ccccc1CO
inactive: [1] 15.8% | [2] -8.6% | [3] 2.6% | [4] 11.8% | [5] -31.6% | [6] 24%

COc1ccc(CCl)cc1OCc1ccccc1
inactive: [1] -33.7% | [2] -17.8% | [3] -16.7% | [4] -24.4% | [5] -14.7% | [6] -21.2%

CN(C)c1ccc(C(c2ccc(N(C)C)cc2)c2ccc([N+](=O)[O-])cc2)cc1
inactive: [1] -3.75% | [2] -35.7% | [3] -48.3% | [4] 8.3% | [5] 39% | [6] -16.8%

CCC(/C=C/c1ccc(C)cc1)=N\NC(=O)c1ccccc1
inactive: [1] -0.25% | [2] -2.3% | [3] -1.1% | [4] 19.2% | [5] 3.35% | [6] 3.05%

C=CCCCC12CCCc3cccc(c31)NC2=O (stereo not given)
inactive: [1] 48.7% | [2] 17.4% | [3] 24.8% | [4] 48% | [5] 46.5% | [6] 34.6%

O=C(O)COc1ccc([N+](=O)[O-])cc1[N+](=O)[O-]
inactive: [1] 20.9% | [2] 14% | [3] 22.4% | [4] 7.95% | [5] 3.95% | [6] 16.6%

CCCCCCOS(=O)(=O)c1ccc(C)cc1
inactive: [1] 23.1% | [2] -9.95% | [3] -2.1% | [4] 16.6% | [5] 6.7% | [6] 22.4%

NC(=O)c1ccccc1OC(=O)Nc1ccc(F)c([N+](=O)[O-])c1
inactive: [1] 3.75% | [2] 26.6% | [3] 12.4% | [4] -1.95% | [5] 20.7% | [6] 12.1%

Cc1ccc([N+](=O)[O-])cc1N1C(=O)c2ccccc2C1=O
inactive: [1] 14.5% | [2] -13.6% | [3] 12.6% | [4] 8.2% | [5] 13.6% | [6] 13.2%

CC(=O)NNc1nc(C)c(C(/C=C/c2ccc(Cl)cc2)=N/NC(=O)C[N+](C)(C)C)s1
inactive: [1] 15.1% | [2] 7.25% | [3] 9.15% | [4] 21.8% | [5] 21.4% | [6] -0.25%

C/C(CC1=CCCCC1)=N\NC(N)=O
inactive: [1] -18.4% | [2] -17.9% | [3] -20.9% | [4] -27.9% | [5] -4.65% | [6] -12.7%

CCN(CC)C(=O)/C=C/c1ccccc1
inactive: [1] -54.9% | [2] -28.6% | [3] -6.05% | [4] -33.2% | [5] 1.7% | [6] -14.8%

O=c1[nH]c2nc3ccccc3c(=O)n2nc1Cc1ccccc1
inactive: [1] -15.7% | [2] -19.6% | [3] -8.6% | [4] -2.05% | [5] -13.3% | [6] 0.7%

CCOC(=O)C(Cc1ccc(Cl)cc1)(NC(C)=O)C(=O)OCC
inactive: [1] -1.25% | [2] -13.6% | [3] -4.25% | [4] -23.9% | [5] 14.4% | [6] -10.4%

COc1ccc(/C(C)=C\C(=O)O)cc1
inactive: [1] -1.95% | [2] -3.2% | [3] -9.55% | [4] -43.2% | [5] -40% | [6] 7.15%

CC1(C)CC(=O)C(/C=N/C(=S)Nc2ccc(S(N)(=O)=O)cc2)=C(O)C1
inactive: [1] -41.5% | [2] -68.5% | [3] -23.8% | [4] -8.55% | [5] -16.6% | [6] -30.4%

CCCCC(CC)OC(=O)c1ccccc1C (stereo not given)
inactive: [1] -8.05% | [2] -4.55% | [3] 0.5% | [4] -30.9% | [5] -1.4% | [6] -23.8%

Cc1[nH]n(C(N)=S)c(=O)c1N=Nc1ccc([N+](=O)[O-])cc1Cl
inactive: [1] 57.8% | [2] 6% | [3] 66.2% | [4] -46.5% | [5] 1.5% | [6] 53.2%

COc1ccc(C2NC3=C(CCCC3)N2)cc1
inactive: [1] 26.4% | [2] 4.45% | [3] -13.9% | [4] 8.3% | [5] -3.9% | [6] 32.9%

CC(=O)OC[C@H](O)[C@@]1(O)CC[C@H]2[C@@H]3CCC4=CC(=O)C=C[C@]4(C)[C@H]3[C@@H](O)C[C@@]21C
inactive: [1] 33.2% | [2] 14.9% | [3] 23.9% | [4] 1.15% | [5] 41.6% | [6] 27%

NC(=O)C1OCOC2C(CO)OCOC12 (stereo not given)
inactive: [1] -1.9% | [2] -14.4% | [3] -3% | [4] -52.1% | [5] -7.4% | [6] -6.15%

CCO/C([O-])=N\[n+]1c(C)nc2cc3c(cc2c1C)OCO3
inactive: [1] 5.75% | [2] 5.65% | [3] 1.2% | [4] 7.8% | [5] 9% | [6] 8.9%

Cc1ccc(S(=O)(=O)NC(CCC(=O)N2CCOCC2)C(=O)O)cc1 (stereo not given)
inactive: [1] -18.1% | [2] -4% | [3] 7.15% | [4] -57.9% | [5] 24.8% | [6] 8.6%

O=C(NC(CO)Cc1ccccc1)OCc1ccccc1 (stereo not given)
inactive: [1] -4.15% | [2] -5.25% | [3] 0% | [4] 5.45% | [5] 8.1% | [6] -7.65%

NC(N)=N/N=C(/c1ccccc1)c1ccc(O)cc1O
inactive: [1] 20.2% | [2] -15.7% | [3] -8.5% | [4] 9.7% | [5] -48.6% | [6] 14.5%

Nc1ncnc(Nc2ccc(Cl)cc2Cl)n1
inactive: [1] 5.05% | [2] -11.7% | [3] 5.75% | [4] 1.85% | [5] 5.25% | [6] -7.05%

CC(O)c1cccc(NC(=O)NC2CCCCC2)c1 (stereo not given)
inactive: [1] -2.55% | [2] 28.1% | [3] 10.8% | [4] -6.1% | [5] 29.4% | [6] 27.8%

O=C(Nc1ccc(Cl)cc1)Nc1nnc(-c2cccc(Cl)c2)o1
inactive: [1] 5.8% | [2] 5.75% | [3] 26.9% | [4] -51.9% | [5] 0.2% | [6] 15%

Clc1ccc(N=NNc2ccccc2)cc1
inactive: [1] 29.6% and 6.7% | [2] -0.85% and -2.8% | [3] -22.9% and -22.1% | [4] -30.1% and -10.1% | [5] -20.1% and -6.6% | [6] -16.4% and 30.2%

O=C1C=C(c2ccccc2)C(c2ccccc2)/C1=N/O (stereo not given)
inactive: [1] 11.3% | [2] -12.9% | [3] 2.55% | [4] 13.1% | [5] 11.9% | [6] -9.85%

NCc1cc(Br)ccc1O
inactive: [1] 24.4% | [2] 3.3% | [3] 23.5% | [4] -66.2% | [5] -11% | [6] 20.6%

NC(N)=NS(=O)(=O)c1ccc(N=NC2=C(O)C(c3ccccc3)N(c3ccccc3)C2=O)cc1 (stereo not given)
inactive: [1] 6.35% | [2] 22.1% | [3] 35.5% | [4] 0.3% | [5] 0.45% | [6] 33%

CCOC(=O)c1cc([N+](=O)[O-])cnc1C
inactive: [1] 5.8% | [2] 10% | [3] -1.7% | [4] 0.4% | [5] 8.45% | [6] 2.4%

CC(O)CNC(=O)C(C)(C)O (stereo not given)
inactive: [1] 36% | [2] 13.6% | [3] 20.7% | [4] 9.65% | [5] 21.8% | [6] 18.9%

O=c1ccc(-c2ccc(-n3ccnc3)cc2)nn1CCO
inactive: [1] -39.4% | [2] -49.5% | [3] -24.7% | [4] -2.7% | [5] -38% | [6] -10.8%
